High-throughput results deposited in PubChem by several laboratories.
Sampled rows, rich in hits. Any-hit rate of the full collection: about 5.4%.
aDG glyco up: alpha-DG glycosylation activation; Pro5-aDG cells, alpha-DG glycosylation AlphaScreen (IIH6); 0% Pro5, 100% B10-LARGE cell signal; activation, % at 10 µM; 360,000 tested, 0.22% active; AID 624168;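 active means activation of at least 8% versus controls, or a plate z-score of at least 8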;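 further: Pro5 are CHO cells carrying HIG-tagged alpha-DG that lacks glycosylation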
rCAG RNA binder: molecules binding r(CAG) RNA repeats | r(CAG) RNA repeat, TO-PRO-1 dye displacement fluorescence | inhibition, % at 3 µM | 370,000 tested, 1.3% active | AID 651821;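 active means inhibition above the plate cutoff, the mean of all test compounds on that plate plus 3 SD, cut at about 35% in these data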;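 further: 0% = DMSO alone and 100% = 100 µM mitoxantrone as full dye displacement; higher means more dye released from RNA so lower well fluorescence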
APOBEC3G inh: APOBEC3G (human) deaminase inhibition; recombinant A3G, ssDNA deamination FAM/TAMRA fluorescence; 330,000 tested, 0.28% active; inhibition, % at 20 µM; Q9HC16;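 active means inhibition of at least 40% at 20 µM, with no more than 30% in the related APOBEC3A deaminase screen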;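 further: plate controls were DMSO wells with A3G for no effect and wells lacking A3G enzyme for full effect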
Target sequence (Q9HC16 whole entry, looked up): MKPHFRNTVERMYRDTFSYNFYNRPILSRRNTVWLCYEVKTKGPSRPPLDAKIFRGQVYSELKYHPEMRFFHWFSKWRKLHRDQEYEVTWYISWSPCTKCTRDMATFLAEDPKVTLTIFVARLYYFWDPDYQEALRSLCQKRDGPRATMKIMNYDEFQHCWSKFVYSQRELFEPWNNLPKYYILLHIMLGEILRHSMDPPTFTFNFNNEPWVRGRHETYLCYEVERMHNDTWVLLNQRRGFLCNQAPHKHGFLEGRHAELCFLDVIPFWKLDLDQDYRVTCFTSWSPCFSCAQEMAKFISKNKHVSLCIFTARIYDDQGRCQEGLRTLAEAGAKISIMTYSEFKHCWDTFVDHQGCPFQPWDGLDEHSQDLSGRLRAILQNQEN
APOBEC3A inh: human APOBEC3A DNA deaminase inhibition; P31941; recombinant A3A, FAM/TAMRA ssDNA deamination fluorescence; inhibition, % at 20 µM; 330,000 tested, 0.41% active; AID 493011;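 active means at least 40% inhibition at 20 µM here, with at most 30% in a related deaminase screen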;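 further: plate controls were A3A with DMSO for no effect and wells lacking A3A enzyme for full effect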
ALR H2O2 inh: inhibitors of human sulfhydryl oxidase ALR; purified ALR, DTT oxidation, H2O2 HRP-luminol luminescence; 290,000 tested, 3.8% active; inhibition, % (no concentration beside the values); P55789; AID 485317;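 active means mean replicate inhibition above about 79%, with every replicate also reaching it, limit read from the data; inconclusive means only one of the two criteria met; inactive means mean below limit and not every replicate reaching it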
PHOSPHO1 block: inhibitors of human PHOSPHO1 phosphatase; Q8TCT1; recombinant PHOSPHO1, absorbance phosphatase assay; inhibition, % at 13.3 µM; 290,000 tested, 1.1% active; in the data active means inhibition above about 60%
Target sequence (Q8TCT1 whole entry, looked up): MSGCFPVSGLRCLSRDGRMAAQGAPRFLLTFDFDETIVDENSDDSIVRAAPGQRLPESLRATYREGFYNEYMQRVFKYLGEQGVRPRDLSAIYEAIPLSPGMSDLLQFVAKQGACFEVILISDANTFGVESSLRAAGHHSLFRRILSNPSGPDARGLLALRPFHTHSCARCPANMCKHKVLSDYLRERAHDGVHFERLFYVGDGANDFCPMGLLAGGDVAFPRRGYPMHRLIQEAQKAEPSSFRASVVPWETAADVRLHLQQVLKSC
rCAG binder conf: r(CAG) RNA repeat binding, confirmation | TO-PRO-1 dye displacement fluorescence | inhibition, % at 3 µM | shares compounds with rCAG RNA binder | 4,300 tested, 70% active | AID 652065;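 active means inhibition above a per-plate cutoff, the mean inhibition of sample wells plus 3 SD, cut at about 35% in these data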;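 further: loss of TO-PRO-1 fluorescence as compound displaces dye from 1x1 AA loop RNA; 0% = DMSO only wells and 100% = 100 µM mitoxantrone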
DNA CAG counter: counter-screen for rCAG RNA binders: DNA CAG dye complex inhibitors; shares compounds with rCAG RNA binder; d(CAG) DNA oligo TO-PRO-1 dye displacement, fluorescence; inhibition, % at 3 µM; 4,300 tested, 94% active; AID 652068;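 active means inhibition above its plate's cutoff, the mean test-well inhibition plus 3 SD, cut at about 4.8% in these data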;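 further: 0% = DNA dye mix with DMSO and 100% = 100 µM mitoxantrone; hits displace the dye from DNA and so lower well fluorescence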
DNA CAG DR: DNA CAG dye complex inhibition, dose response counter-screen; shares compounds with rCAG RNA binder; IC50, µM; DNA CAG/GTC duplex TO-PRO-1 dye displacement fluorescence; 250 tested, 20% active; AID 686960; in the data active means IC50 below about 10 µM
Starred values were filed as active, the others as inactive; i = inactive; ? = inconclusive; nt = not tested or not shown.

SMILES	aDG glyco up	rCAG RNA binder	APOBEC3G inh	APOBEC3A inh	ALR H2O2 inh	PHOSPHO1 block	rCAG binder conf	DNA CAG counter	others
O=C1CC(=O)NC(SCC(=O)Nc2ccccc2[N+](=O)[O-])=N1	0	41*	56	90	nt	14	52*	24*
CC(=O)Nc1cccc(NC(=O)Cc2cccs2)c1	0	14	-4	0	-8	19	nt	nt
CCCN(C(=O)CCc1cn(CCC)c2ccccc12)c1ccc(Oc2cccnc2)cc1	nt	-1	nt	nt	nt	nt	nt	nt
COc1cc(NS(=O)(=O)c2ccc(NC(=S)NC(=O)c3ccc(F)c(F)c3)cc2)nc(OC)n1	0	49*	-3	-3	?	24	54*	12*	DNA CAG DR=>30
CSc1ccc(CN2CCC(N3CCC(C(=O)NC4CC4)CC3)CC2)cc1	0	3	nt	nt	nt	nt	nt	nt
COC(=O)c1cc2c(c3c4cc(OC)ccc4n(S(=O)(=O)c4ccc(F)cc4)c13)C(=O)N(CC(C)C)C2	nt	13	nt	nt	nt	nt	nt	nt
CC(C)c1ccc(-c2csc(NC(=O)c3cccs3)c2C(=O)O)cc1	0	83*	-5	3	54	-10	77*	33*	DNA CAG DR=7.8*
c1coc(-c2nnc3sc(Cc4cccs4)nn23)c1	0	36*	17	26	0	-12	9	5.2*
N#CCC[C@H]1CC[C@]2(CCCN(S(=O)(=O)c3ccccc3)C2)O1	nt	3	nt	nt	nt	nt	nt	nt
OC(c1cc(Cl)cc(Cl)c1)c1ncc(-c2ccccc2F)[nH]1 (configuration not stated)	1	3	nt	nt	nt	nt	nt	nt
Cc1cc(N2C(=O)C(O)=C(C(=O)c3cc4ccccc4o3)C2c2cccc(Cl)c2)no1 (configuration not stated)	0	60*	-6	-7	nt	18	71*	32*	DNA CAG DR=5.7*
CCOC(=O)C(=Cc1ccc2c(c1)OCO2)c1ccccc1	0	-2	nt	nt	nt	nt	nt	nt
Cn1c(SCC(=O)Nc2cc(C(C)(C)C)nn2-c2ccccc2)nc2ccccc21	1	2	-5	0	-27	-14	nt	nt
Cc1cccc(Nc2nnc(SCC(O)=C(C#N)c3nc4ccccc4[nH]3)s2)c1	0	42*	nt	nt	nt	nt	48*	24*
Nc1nc(CN2CCN(Cc3ccccc3)CC2)nc(Nc2ccccc2)n1	0	-9	-1	1	-1	8	nt	nt
O=C(COC(=O)c1c2c(nc3ccccc13)/C(=C\c1ccco1)CC2)NC1CCCC1	0	60*	nt	nt	nt	nt	59*	33*
C/C(=N\NC(=O)CC#N)c1cc2ccccc2oc1=O	0	1	-7	-5	45	30	nt	nt
NC(=S)N(c1ccccc1)c1ccccc1	2	1	-2	4	-3	22	nt	nt
COc1cc(/C=C(/C#N)C(=O)Nc2ccccc2)c(Br)cc1OCc1ccc(C(=O)O)cc1	0	46*	-4	-4	nt	32	73*	35*
COc1ccc(N2CSC3=C(C#N)C(c4ccc(OC)c(OC)c4)CC(=O)N3C2)c(OC)c1 (configuration not stated)	0	21	38	1	52	57	nt	nt
CCn1c(-c2cc(-c3ccc(C)c(C)c3)nc3ccccc23)n[nH]c1=S	nt	nt	-5	0	40	-103	nt	nt
COCCNC(=O)C1Nc2ccc(C(F)(F)F)cc2C2C=CCC12 (configuration not stated)	0	44*	-1	2	-11	nt	2	2
Brc1ccc([C@H]2C=C[C@H]3CCCN4CC[C@H]2[C@@H]3[C@]42CO2)cc1	0	11	nt	nt	nt	nt	nt	nt
COc1ccc(CN2C[C@]3(C=C(C)Cn4c(=O)n(-c5ccccc5)c(=O)n43)N=C2NC(=O)c2ccccc2)c(OC)c1	nt	42*	nt	nt	nt	nt	43*	18*
O=C(O)c1cccc(NC(=S)NC(=O)c2cccc(OCc3ccccc3)c2)c1	0	61*	-8	-7	98*	nt	64*	26*
SMILES	aDG glyco up	rCAG RNA binder	APOBEC3G inh	APOBEC3A inh	ALR H2O2 inh	PHOSPHO1 block	rCAG binder conf	DNA CAG counter	others
O=C(NCCN1CCNC1=O)c1ccc2sc([C@@H]3O[C@H](CO)[C@H](O)[C@H](O)[C@H]3O)nc2c1	0	0	nt	nt	nt	nt	nt	nt
CC1CC(=O)C(C(C2=C(O)CC(C)CC2=O)c2ccccc2)=C(O)C1 (configuration not stated)	0	0	nt	nt	nt	nt	nt	nt
Cc1ccc(-n2c(SCC(=O)Nc3ccc(S(=O)(=O)Nc4cc(C)nc(C)n4)cc3)nnc2-c2ccc(C(C)(C)C)cc2)cc1	nt	44*	nt	nt	nt	nt	42*	16*
CCOC(=O)c1cc(NC(=O)COC)ccc1O	nt	nt	-5	10	0	16	nt	nt
COc1cc(/C=C2\SC(=S)N(C(Cc3ccccc3)C(=O)O)C2=O)ccc1O (configuration not stated)	0	45*	-5	-2	nt	-2	34	7.9*
CCOc1ccc(-n2c(SCC(=O)Nc3ccc(S(=O)(=O)Nc4cc(C)nc(C)n4)cc3)nnc2-c2ccc(OC)cc2)cc1	nt	41*	nt	nt	nt	nt	44*	15*
N#Cc1c(N(CCO)CCO)nc(N)c2c(N)nc3c(c12)CC(=O)N3CC1CCCO1 (configuration not stated)	0	35*	-1	1	0	-10	10	5.7*
Cc1cccc(C)c1OCc1nnc(SCC(=O)O)n1-c1c(C)cccc1C	nt	31	nt	nt	nt	nt	nt	nt
Cc1ccc(-n2c(SCC(=O)Nc3ccc4c5c(cccc35)CC4)nc(O)c(C)c2=O)cc1	0	51*	-2	2	99*	-16	34	11*
COc1ccc(/C=C2\C(=O)NCC(=O)N2Cc2ccccc2)cc1	0	6	-4	-2	-8	3	nt	nt
O=CC(O)C1OC(=O)C(O)C1O (configuration not stated)	0	-1	nt	nt	nt	nt	nt	nt
O=[N+]([O-])c1ccc(N/N=C/c2c[nH]c3ccccc23)cc1	2	56*	-4	-1	-5	9	26	20*
N#Cc1c(NC(=O)CSc2ncnc3sccc23)oc(-c2ccco2)c1-c1ccco1	0	44*	16	27	-3	59	55*	24*	DNA CAG DR=i
